Data reported in ChEMBL document CHEMBL1961873, “Compounds: GSK PKIS; Assays: Nanosyn kinase panel” (2012).

What was measured:
[1] = target: Mast/stem cell growth factor receptor Kit (Homo sapiens) (UniProt P10721); settings: at 1 µM
[2] = test system: Mast/stem cell growth factor receptor Kit (Homo sapiens), P10721 [D816V]; settings: at 0.1 µM
[3] = test system: Mast/stem cell growth factor receptor Kit (Homo sapiens), P10721 [D816V]; settings: at 1 µM
[4] = test system: Mast/stem cell growth factor receptor Kit (Homo sapiens), P10721 [T670I]; settings: at 0.1 µM
Sequence of Mast/stem cell growth factor receptor Kit (Homo sapiens), P10721 [T670I] (P10721 whole entry T670I): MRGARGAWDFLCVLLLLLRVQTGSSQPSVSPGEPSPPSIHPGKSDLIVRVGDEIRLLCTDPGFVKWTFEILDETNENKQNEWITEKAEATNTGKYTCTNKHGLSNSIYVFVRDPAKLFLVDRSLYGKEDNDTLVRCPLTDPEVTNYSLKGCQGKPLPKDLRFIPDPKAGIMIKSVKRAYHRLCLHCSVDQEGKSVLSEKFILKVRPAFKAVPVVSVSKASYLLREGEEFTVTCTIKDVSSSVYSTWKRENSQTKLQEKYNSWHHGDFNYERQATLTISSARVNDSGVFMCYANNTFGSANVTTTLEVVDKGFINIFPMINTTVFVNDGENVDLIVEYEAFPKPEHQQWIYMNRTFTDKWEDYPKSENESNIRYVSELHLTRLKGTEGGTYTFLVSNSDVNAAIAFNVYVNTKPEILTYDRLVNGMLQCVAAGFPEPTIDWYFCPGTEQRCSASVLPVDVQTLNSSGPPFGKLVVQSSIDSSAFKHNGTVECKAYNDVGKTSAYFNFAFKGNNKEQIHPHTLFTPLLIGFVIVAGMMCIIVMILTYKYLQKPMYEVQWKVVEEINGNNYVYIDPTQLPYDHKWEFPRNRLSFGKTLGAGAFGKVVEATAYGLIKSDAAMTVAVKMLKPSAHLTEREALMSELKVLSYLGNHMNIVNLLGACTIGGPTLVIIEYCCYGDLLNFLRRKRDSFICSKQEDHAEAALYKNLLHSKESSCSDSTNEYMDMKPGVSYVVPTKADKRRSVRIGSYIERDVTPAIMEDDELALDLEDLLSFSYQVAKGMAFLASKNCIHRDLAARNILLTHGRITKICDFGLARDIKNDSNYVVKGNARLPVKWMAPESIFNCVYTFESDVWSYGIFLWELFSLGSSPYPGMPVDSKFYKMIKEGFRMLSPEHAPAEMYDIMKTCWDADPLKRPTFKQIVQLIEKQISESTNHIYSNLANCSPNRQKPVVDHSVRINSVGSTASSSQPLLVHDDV

[5] = test system: Mast/stem cell growth factor receptor Kit (Homo sapiens), P10721 [T670I]; settings: at 1 µM
[6] = test system: Mast/stem cell growth factor receptor Kit (Homo sapiens), P10721 [V560G]; settings: at 0.1 µM
Sequence of Mast/stem cell growth factor receptor Kit (Homo sapiens), P10721 [V560G] (P10721 whole entry V560G): as the sequence (P10721 whole entry T670I) above, with V560G, I670T counted along it

[7] = test system: Mast/stem cell growth factor receptor Kit (Homo sapiens), P10721 [V560G]; settings: at 1 µM
[8] = target: Tyrosine-protein kinase Lck (Homo sapiens) (UniProt P06239); settings: at 0.1 µM
Sequence of Tyrosine-protein kinase Lck (Homo sapiens) (P06239 2-509 limits assumed): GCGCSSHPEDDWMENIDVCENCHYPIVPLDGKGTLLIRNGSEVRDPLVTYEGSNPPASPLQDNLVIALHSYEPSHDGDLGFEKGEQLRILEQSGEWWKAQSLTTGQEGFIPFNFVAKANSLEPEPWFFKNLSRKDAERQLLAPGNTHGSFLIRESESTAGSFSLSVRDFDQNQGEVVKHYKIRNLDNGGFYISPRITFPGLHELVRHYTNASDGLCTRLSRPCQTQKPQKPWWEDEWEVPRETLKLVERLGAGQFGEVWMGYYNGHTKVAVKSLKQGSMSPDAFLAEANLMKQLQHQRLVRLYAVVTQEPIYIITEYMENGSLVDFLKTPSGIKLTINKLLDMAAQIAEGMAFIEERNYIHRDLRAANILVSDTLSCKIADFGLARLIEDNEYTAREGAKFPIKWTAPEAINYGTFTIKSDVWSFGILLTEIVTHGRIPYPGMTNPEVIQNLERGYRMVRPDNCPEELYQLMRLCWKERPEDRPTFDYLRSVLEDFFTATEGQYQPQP

[9] = target: Tyrosine-protein kinase Lck (Homo sapiens) (UniProt P06239); settings: at 1 µM
[10] = target: Leukocyte tyrosine kinase receptor (Homo sapiens) (UniProt P29376); settings: at 0.1 µM
Sequence of Leukocyte tyrosine kinase receptor (Homo sapiens) (P29376 whole entry): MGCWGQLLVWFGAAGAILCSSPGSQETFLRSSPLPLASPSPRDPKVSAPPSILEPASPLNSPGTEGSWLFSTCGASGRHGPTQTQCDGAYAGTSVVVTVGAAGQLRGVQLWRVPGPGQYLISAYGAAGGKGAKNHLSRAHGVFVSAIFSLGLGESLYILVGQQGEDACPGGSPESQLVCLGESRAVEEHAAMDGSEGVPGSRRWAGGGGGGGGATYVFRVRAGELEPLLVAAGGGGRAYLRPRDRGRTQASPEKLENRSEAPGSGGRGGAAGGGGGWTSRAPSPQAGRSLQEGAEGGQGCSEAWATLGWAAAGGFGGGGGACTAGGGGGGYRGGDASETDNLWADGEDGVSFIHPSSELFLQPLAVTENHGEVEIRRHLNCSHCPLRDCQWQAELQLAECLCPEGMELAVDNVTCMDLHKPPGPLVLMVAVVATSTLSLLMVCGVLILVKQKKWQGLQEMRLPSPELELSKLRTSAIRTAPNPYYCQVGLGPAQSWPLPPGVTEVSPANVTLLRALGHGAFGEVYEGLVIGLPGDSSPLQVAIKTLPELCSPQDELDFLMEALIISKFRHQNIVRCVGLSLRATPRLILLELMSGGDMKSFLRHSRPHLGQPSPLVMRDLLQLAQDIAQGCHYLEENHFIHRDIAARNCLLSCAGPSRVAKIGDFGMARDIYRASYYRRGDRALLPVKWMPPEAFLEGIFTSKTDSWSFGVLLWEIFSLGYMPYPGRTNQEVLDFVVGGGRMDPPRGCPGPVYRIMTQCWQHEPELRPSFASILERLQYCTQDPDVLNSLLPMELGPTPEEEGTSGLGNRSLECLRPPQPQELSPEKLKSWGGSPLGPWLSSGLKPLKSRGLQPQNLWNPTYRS

[11] = target: Leukocyte tyrosine kinase receptor (Homo sapiens) (UniProt P29376); settings: at 1 µM
[12] = target: Tyrosine-protein kinase Lyn (Homo sapiens) (UniProt P07948); settings: at 0.1 µM
Sequence of Tyrosine-protein kinase Lyn (Homo sapiens) (P07948 2-512 limits assumed): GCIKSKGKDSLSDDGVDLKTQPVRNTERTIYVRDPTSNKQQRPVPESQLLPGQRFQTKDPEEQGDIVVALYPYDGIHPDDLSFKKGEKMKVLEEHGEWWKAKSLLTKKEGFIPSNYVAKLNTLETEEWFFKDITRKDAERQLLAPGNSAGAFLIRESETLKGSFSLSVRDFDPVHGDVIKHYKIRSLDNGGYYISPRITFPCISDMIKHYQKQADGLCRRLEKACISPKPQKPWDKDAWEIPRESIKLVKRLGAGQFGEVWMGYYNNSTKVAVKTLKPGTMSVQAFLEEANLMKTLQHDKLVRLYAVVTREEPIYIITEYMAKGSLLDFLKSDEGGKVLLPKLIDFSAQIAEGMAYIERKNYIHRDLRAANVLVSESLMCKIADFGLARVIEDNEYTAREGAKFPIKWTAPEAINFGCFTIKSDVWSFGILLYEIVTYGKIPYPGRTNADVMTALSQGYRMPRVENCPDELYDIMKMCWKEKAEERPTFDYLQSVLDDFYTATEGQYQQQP

[13] = target: Tyrosine-protein kinase Lyn (Homo sapiens) (UniProt P07948); settings: at 1 µM
[14] = target: Tyrosine-protein kinase Lyn (Homo sapiens) (UniProt P07948); settings: at 0.1 µM; remark: listed apart in the source
[15] = target: Tyrosine-protein kinase Lyn (Homo sapiens) (UniProt P07948); settings: at 1 µM; remark: listed apart in the source
[16] = target: T1, Tyrosine-protein kinase Mer (Homo sapiens) (UniProt Q12866); settings: at 0.1 µM
T1 sequence (whole entry): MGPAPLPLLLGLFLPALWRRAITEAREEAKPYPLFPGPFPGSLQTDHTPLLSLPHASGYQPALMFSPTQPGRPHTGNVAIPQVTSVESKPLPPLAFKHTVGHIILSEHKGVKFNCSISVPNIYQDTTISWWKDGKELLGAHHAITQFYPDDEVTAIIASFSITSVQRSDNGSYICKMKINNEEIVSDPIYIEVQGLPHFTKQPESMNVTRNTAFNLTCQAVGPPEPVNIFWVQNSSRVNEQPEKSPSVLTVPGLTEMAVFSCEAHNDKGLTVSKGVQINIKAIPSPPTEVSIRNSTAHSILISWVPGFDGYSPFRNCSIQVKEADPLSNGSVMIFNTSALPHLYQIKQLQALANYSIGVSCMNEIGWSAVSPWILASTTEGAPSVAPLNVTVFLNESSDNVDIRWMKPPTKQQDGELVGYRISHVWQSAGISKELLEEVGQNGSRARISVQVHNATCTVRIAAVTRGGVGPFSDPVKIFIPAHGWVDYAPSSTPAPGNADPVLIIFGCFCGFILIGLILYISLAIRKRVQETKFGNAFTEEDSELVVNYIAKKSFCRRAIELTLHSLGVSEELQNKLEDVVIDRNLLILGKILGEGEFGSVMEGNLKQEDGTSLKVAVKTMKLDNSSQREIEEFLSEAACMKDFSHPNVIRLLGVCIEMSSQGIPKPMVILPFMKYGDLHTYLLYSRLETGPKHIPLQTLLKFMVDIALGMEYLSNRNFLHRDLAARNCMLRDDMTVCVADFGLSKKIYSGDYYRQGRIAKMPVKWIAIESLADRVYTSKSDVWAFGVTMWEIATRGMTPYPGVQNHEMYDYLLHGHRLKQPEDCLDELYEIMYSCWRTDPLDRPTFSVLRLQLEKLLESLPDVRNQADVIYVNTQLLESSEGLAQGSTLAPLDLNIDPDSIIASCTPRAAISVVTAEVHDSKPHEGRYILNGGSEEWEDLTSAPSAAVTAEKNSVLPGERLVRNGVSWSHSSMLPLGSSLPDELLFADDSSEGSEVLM

[17] = target: T1, Tyrosine-protein kinase Mer (Homo sapiens); settings: at 1 µM
[18] = target: Hepatocyte growth factor receptor (Homo sapiens) (UniProt P08581); settings: at 0.1 µM
Sequence of Hepatocyte growth factor receptor (Homo sapiens) (P08581 whole entry): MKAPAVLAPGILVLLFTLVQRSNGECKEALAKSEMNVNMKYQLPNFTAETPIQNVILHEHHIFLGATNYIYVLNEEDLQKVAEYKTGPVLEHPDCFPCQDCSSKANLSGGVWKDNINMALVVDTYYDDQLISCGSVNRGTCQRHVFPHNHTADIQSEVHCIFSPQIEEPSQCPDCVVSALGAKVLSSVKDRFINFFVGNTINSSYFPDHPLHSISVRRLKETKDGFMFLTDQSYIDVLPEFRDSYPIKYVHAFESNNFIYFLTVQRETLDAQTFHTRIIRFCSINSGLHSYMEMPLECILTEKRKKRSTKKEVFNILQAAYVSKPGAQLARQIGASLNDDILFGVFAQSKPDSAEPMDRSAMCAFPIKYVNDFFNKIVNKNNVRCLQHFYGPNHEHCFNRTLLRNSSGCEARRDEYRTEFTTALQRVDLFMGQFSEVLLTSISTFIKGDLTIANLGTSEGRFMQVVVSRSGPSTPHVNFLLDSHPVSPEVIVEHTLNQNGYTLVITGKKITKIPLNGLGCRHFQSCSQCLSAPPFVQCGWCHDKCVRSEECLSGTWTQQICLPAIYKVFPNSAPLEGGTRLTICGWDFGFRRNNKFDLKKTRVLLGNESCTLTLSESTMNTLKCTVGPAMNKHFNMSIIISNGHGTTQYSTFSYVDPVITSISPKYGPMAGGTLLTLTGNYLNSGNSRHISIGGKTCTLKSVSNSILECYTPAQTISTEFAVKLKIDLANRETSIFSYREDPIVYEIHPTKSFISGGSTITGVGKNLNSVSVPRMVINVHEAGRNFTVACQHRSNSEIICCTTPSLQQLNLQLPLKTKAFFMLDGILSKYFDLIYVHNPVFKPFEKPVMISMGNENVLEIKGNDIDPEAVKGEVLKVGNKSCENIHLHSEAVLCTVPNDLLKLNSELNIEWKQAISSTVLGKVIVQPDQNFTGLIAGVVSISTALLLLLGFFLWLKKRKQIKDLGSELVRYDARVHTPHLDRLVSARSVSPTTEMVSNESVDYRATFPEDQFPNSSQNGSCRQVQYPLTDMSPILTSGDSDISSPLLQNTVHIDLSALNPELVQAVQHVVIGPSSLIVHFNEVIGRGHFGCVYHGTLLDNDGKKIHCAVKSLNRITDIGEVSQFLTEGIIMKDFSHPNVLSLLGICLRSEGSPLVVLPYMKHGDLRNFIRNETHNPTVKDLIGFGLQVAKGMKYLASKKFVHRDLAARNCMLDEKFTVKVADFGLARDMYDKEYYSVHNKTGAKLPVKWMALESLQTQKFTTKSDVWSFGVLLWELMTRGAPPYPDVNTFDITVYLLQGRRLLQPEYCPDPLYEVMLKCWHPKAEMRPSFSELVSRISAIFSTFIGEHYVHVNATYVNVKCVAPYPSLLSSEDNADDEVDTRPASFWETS

[19] = target: Hepatocyte growth factor receptor (Homo sapiens) (UniProt P08581); settings: at 1 µM
[20] = target: T2, Muscle, skeletal receptor tyrosine-protein kinase (Homo sapiens) (UniProt O15146); settings: at 0.1 µM;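 also: values are mean inhibition of MuSK from the GSK PKIS kinase screening panel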
T2 sequence (whole entry): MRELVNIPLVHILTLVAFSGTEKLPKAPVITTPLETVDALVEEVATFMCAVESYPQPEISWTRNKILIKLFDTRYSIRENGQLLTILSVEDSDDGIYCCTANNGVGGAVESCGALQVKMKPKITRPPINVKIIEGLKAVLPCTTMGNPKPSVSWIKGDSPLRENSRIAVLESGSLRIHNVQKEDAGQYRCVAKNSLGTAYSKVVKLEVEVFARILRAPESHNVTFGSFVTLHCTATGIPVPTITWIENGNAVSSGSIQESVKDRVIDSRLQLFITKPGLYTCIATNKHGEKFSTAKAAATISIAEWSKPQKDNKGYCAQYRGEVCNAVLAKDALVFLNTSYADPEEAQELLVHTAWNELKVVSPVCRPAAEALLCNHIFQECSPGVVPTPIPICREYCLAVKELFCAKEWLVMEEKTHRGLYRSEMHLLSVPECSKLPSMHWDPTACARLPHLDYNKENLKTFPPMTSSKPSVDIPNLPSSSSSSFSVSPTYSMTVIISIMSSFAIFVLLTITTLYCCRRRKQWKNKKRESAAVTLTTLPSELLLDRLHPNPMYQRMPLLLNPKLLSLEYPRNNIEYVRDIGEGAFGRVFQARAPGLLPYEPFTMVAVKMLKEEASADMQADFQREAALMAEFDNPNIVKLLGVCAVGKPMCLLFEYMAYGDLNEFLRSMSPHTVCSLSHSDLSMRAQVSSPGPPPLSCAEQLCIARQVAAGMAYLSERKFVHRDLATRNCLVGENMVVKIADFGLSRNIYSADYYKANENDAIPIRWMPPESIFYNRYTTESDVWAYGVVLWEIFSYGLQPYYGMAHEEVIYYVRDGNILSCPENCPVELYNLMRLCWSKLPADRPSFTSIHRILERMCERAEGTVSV

Sequence of Mast/stem cell growth factor receptor Kit (Homo sapiens), P10721 [D816V] (P10721 whole entry D816V): as the sequence (P10721 whole entry T670I) above, with I670T, D816V counted along it
Sequence of Mast/stem cell growth factor receptor Kit (Homo sapiens) (P10721 whole entry): as the sequence (P10721 whole entry T670I) above, with I670T counted along it

Row | SMILES | inhibition [1] [%] | inhibition [2] [%] | inhibition [3] [%] | inhibition [4] [%] | inhibition [5] [%] | inhibition [6] [%] | inhibition [7] [%] | inhibition [8] [%] | inhibition [9] [%] | inhibition [10] [%] | inhibition [11] [%] | inhibition [12] [%] | inhibition [13] [%] | inhibition [14] [%] | inhibition [15] [%] | inhibition [16] [%] | inhibition [17] [%] | inhibition [18] [%] | inhibition [19] [%] | inhibition [20] [%]
1 | c1ccc(Oc2ccc(Nc3ncc(-c4ccccc4)o3)cc2)cc1 | 19.9 | -0.64 | -0.49 | 2.73 | 5.55 | -0.1 | 5.53 | 2.67 | 2.2 | 1.67 | 1.13 | 3.36 | 2.98 | 1.38 | 2.09 | 0.19 | 0.42 | 1.79 | 7.6 | 1.27
2 | CNC(=O)c1cncc(/C=C/c2c(C)cccc2C)c1 | 51.7 | 1.76 | 0.69 | -0.72 | -0.77 | 3.1 | 17.2 | 3.11 | 30 | -1.27 | -0.39 | 22.1 | 72.4 | 17.6 | 67.8 | -0.47 | 3.56 | -0.92 | 1.41 | 3.8
3 | COc1cc(Nc2ncc3c(C)nc(-c4cccc(C(F)(F)F)c4)n3n2)cc(OC)c1OC | 44.8 | 4.72 | 5.97 | 1.57 | 7.22 | -0.27 | 7.67 | 3.24 | 20.1 | 4.18 | 4.56 | 8.46 | 27.6 | 5.92 | 21.9 | 1.71 | 4.47 | 8.25 | 9.19 | 3.85
4 | COc1cccc(-n2cnc3c(N/N=C/c4ccncc4)ncnc32)c1 | 83.4 | 0.1 | 3.79 | -2.23 | 6.36 | 3.15 | 18.8 | 3.69 | 29.3 | -1.69 | 0.9 | 7.17 | 47.2 | 6.07 | 41.6 | 0.12 | 4.47 | 0.87 | 6.87 | 2.4
5 | Cc1ccc(NC(=O)c2ccoc2)cc1-c1ccc(C(=O)NCC2CC2)cc1 | 0.22 | 3.87 | 3.1 | 1.06 | 1.82 | 0.04 | -1.21 | 2.02 | 3.87 | 2.79 | 3.16 | 3.73 | 3.68 | 3.72 | 4.12 | 1.1 | 1.81 | 11.4 | 0.85 | 0.54
6 | O=C(Nc1ccc(Oc2ccc3[nH]c(NC(=O)c4ccccc4)nc3c2)cc1)Nc1cc(C(F)(F)F)ccc1F | 85.1 | 1.52 | 4.26 | 5.51 | 52.1 | 10.4 | 67 | 2.25 | 14.4 | 1.84 | 3.76 | 5.73 | 27.5 | 3.48 | 23.4 | 1.3 | 3.74 | 4.39 | 19.2 | 13.9
